sdo1 growth: compounds rescuing growth of sdo1-depleted yeast, bone marrow failure model; S. cerevisiae sdo1-depleted JHY4D growth rescue, OD600 30 h; active compounds read high; pdr5 snq2 efflux-pump mutant strain; z-score at 10 µM; 140,000 compounds, 0.21% hits;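 active = z-score above 3 at both the 24 hr and the 30 hr optical density reads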
GALR2 agonist: GALR2 (human) receptor agonism. O43603. AID 803. activation, % (concentration not given with the values). 140,000 compounds, 0.48% hits. GALR2-expressing cells, agonist activation read-out; in the data active = activation above about 5%, passing the limit was not always enough
Target sequence (O43603 whole entry, looked up): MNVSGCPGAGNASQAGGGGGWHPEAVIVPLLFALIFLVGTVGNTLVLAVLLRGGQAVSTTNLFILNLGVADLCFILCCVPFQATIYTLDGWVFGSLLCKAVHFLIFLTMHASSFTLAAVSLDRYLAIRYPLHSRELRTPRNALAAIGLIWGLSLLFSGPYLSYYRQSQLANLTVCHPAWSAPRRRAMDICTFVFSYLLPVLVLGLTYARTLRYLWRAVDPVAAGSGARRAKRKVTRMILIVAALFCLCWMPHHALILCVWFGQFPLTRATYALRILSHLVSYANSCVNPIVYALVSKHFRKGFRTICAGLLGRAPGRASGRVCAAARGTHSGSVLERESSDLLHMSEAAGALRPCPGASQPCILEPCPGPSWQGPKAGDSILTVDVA
FAK inh: inhibitors of human focal adhesion kinase; Q05397; biochemical FAK kinase activity assay; inhibition, %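 (tested at 7 µM)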; 97,000 compounds, 0.84% hits; AID 727; in the data active = inhibition above about 19%
GALR2 blocker: blocks the human galanin receptor 2 | O43603 | GALR2-expressing cells, antagonist mode | inhibition, % at 4 µM | 140,000 compounds, 0.39% hits; in the data active = inhibition above about 27%;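 also: cells stimulated with galanin 1-16 at roughly its EC80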
S1P2 agonist: S1P2 (human) receptor agonism; 97,000 compounds, 0.46% hits; S1P2-expressing cell line, agonist reporter read-out; activation, % at 4.5 µM; AID 729; in the data active = activation above about 16%
Target sequence (O95136 whole entry, looked up): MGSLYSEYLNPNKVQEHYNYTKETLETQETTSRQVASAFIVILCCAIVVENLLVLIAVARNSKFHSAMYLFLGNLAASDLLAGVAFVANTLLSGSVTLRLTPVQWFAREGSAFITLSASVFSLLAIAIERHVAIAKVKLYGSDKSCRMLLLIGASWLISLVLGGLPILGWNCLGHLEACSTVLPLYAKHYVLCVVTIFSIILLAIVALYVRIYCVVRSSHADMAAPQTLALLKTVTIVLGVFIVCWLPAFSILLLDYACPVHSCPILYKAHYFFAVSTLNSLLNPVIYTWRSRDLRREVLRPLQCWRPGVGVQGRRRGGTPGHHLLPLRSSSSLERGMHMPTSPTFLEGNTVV
S1P2 blocker: blocks the human S1P2 receptor; cell-based S1P2 antagonist assay, inhibition at 5 uM; inhibition, % at 5 µM; O95136; 97,000 compounds, 0.21% hits; in the data active = inhibition above about 45%;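 also: CRE beta-lactamase reporter cells expressing human S1P2 stimulated with S1P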
Of the large screens only hits and unclear results are named; the others gave an inactive call. Only some compounds are listed: those with a hit (about 1.9% of all), similar ones and a draw of the others.

CC1(C)CC(=O)C(=C2SCCCS2)C(=O)C1	none (no result: FAK inh, S1P2 agonist, S1P2 blocker)
CN1/C(=C\C(=O)c2ccco2)C(C)(C)c2ccccc21	S1P2 agonist 18
Nc1c(C(=O)NCCN2CCOCC2)c2nc3ccccc3nc2n1-c1ccc2c(c1)OCO2	none (no result: FAK inh, S1P2 agonist, S1P2 blocker)
O=C1c2cccc(OCC(=O)N3N=C(c4cccs4)CC3c3ccc(F)cc3)c2CCN1Cc1cccnc1 (stereo not given)	none (no result: FAK inh, S1P2 agonist, S1P2 blocker)
CCCCc1ccc(NC(=O)COc2ccc(C(=O)Nc3ccccc3C)cc2)cc1	GALR2 agonist 5.8 (no result: FAK inh, S1P2 agonist, S1P2 blocker)
CCCCOc1ccc(C2OC34CCCCC3C(C#N)(C#N)C2(C#N)C(=N)O4)cc1 (stereo not given)	none
COc1cc(C2C(C#N)=C(C)NC(C)=C2C#N)cc(OC)c1OC	none (no result: FAK inh, S1P2 agonist, S1P2 blocker)
CCCOc1ccc(CSc2nc3ccccc3[nH]2)cc1	S1P2 blocker 48
C=CCNc1oc(/C=C/c2ccccc2)nc1C#N	GALR2 agonist 12, S1P2 agonist 17
CCN(CC)C(=O)Cn1c(=O)c2ccccc2n2c(=S)sc(-c3cccc(C)c3)c12	none (no result: FAK inh, S1P2 agonist, S1P2 blocker)
COC(=O)c1sccc1NC(=O)/C=C/c1ccc(Cl)cc1	none (no result: FAK inh, S1P2 agonist, S1P2 blocker)
COc1ccc(C2C3=C(Nc4ncnn42)c2ccccc2CCC3)cc1 (stereo not given)	none
CCOC(=O)c1nc(S(C)(=O)=O)ncc1N1CCOCC1	none
CCc1ccc(NC(=O)N(Cc2cccnc2)Cc2ccco2)cc1	none
Cn1c(-c2c(N)n(C3CCCC3)c3nc4ccccc4nc23)nc2ccccc21	S1P2 blocker 92.5
CC(C)(C)NC(=O)C(c1ccco1)N(C(=O)Cn1nnc(-c2ccc(F)cc2)n1)c1ccccc1F (stereo not given)	S1P2 agonist 18.6
CCCCc1ccc(NC(=O)COc2ccc(C(=O)Nc3ccccc3OC)cc2)cc1	none (no result: FAK inh, S1P2 agonist, S1P2 blocker)
Cc1cc(C)c2c(N=NN3CCOCC3)[nH]nc2n1	none (no result: FAK inh, S1P2 agonist, S1P2 blocker)
COc1ccccc1NS(=O)(=O)c1cccc(C(=O)N/N=C(\C)c2ccc3c(c2)OCCO3)c1	none (no result: FAK inh, S1P2 agonist, S1P2 blocker)
CCn1nc(NC(=O)c2ccccn2)c2cc3cccc(C)c3nc21	S1P2 agonist 19
Cc1nc(SCC(=O)Nc2ccccc2)c2oc3ccccc3c2n1	S1P2 agonist 16.6
Cc1nc(SCC(=O)Nc2ccc(F)cc2)c2oc3ccccc3c2n1	none
Nc1c(C(=O)NCc2ccc3c(c2)OCO3)c2nc3ccccc3nc2n1CCCN1CCOCC1	GALR2 agonist 32.1, S1P2 agonist 41.1
Cc1nc2ccccc2cc1OCc1ccc(Cl)cc1	S1P2 blocker 70
O=C(CSc1nnc(CCCO)n1-c1ccccc1)Nc1nccs1	none (no result: FAK inh, S1P2 agonist, S1P2 blocker)
Cc1ccc(C)c(SCC(=O)Nc2cc(C)nn2-c2ccc(F)cc2)c1	none (no result: FAK inh, S1P2 agonist, S1P2 blocker)
CCC(C)(C)NC(=O)c1ccc2c(c1)S(=O)(=O)c1ccccc1C2=O	S1P2 agonist 23
Nc1nsc2ccccc12	GALR2 blocker 50, S1P2 blocker 50
O=[N+]([O-])c1ccc(O)c(/C=N/Nc2ccccn2)c1	GALR2 agonist 6.2 (no result: FAK inh, S1P2 agonist, S1P2 blocker)
CCSc1nc(-c2ccccc2)nc(C(Cl)Cl)n1	GALR2 agonist 7.6 (no result: FAK inh, S1P2 agonist, S1P2 blocker)
N=c1c(C(=O)NCc2ccc(F)cc2)cc2c(=O)n3ccccc3nc2n1CC1CCCO1 (stereo not given)	GALR2 agonist 14, S1P2 agonist 31
CCCn1c(-c2cc(OC)c(OC)c(OC)c2)nc2nc3ccccc3nc21	S1P2 agonist 17
Cc1cc2cc(CCNC(=O)c3cccs3)c(=O)[nH]c2cc1C	none (no result: FAK inh, S1P2 agonist, S1P2 blocker)
COc1ccc(CNC(=O)CSCc2ccccc2Cl)cc1	none (no result: FAK inh, S1P2 agonist, S1P2 blocker)
CCOC(=O)N1CCN(C(=O)CSCC(=O)Nc2nc(-c3ccc(-c4ccccc4)cc3)cs2)CC1	S1P2 blocker 87
CN1c2ccccc2C(C)(C)C12CC(c1cccc(S(=O)(=O)N3CCCC3)c1)=NO2 (stereo not given)	none (no result: FAK inh, S1P2 agonist, S1P2 blocker)
O=C(N/N=C/c1ccccc1[N+](=O)[O-])c1ccc(COc2ccccc2-c2ccccc2)cc1	none (no result: FAK inh, S1P2 agonist, S1P2 blocker)
CCCCCCNc1cc2n(c(=O)n1)CCc1cc(OC)c(OC)cc1-2	S1P2 agonist 30.3
O=C1N/C(=N\N=C\c2cccnc2)SC1Cc1ccc(SC(F)F)cc1 (stereo not given)	S1P2 agonist 31
O=c1oc2c(CN3CCOCC3)c(O)ccc2c2c1CCCC2	GALR2 agonist 5.0 (no result: FAK inh, S1P2 agonist, S1P2 blocker)
c1coc(-c2nc3c4c5c(sc4ncn3n2)CCCC5)c1	none
CCN(CC)S(=O)(=O)c1ccc(N2CCOCC2)c(NC(=O)C23CC4CC(CC(Cl)(C4)C2)C3)c1	none (no result: FAK inh, S1P2 agonist, S1P2 blocker)
Cn1c(=O)oc2cc(S(=O)(=O)NCC3CCCO3)ccc21 (stereo not given)	S1P2 agonist 20 (no result: sdo1 growth)
Cc1nc2cc(N=NC3=C(O)CCCC3=O)ccc2s1	none (no result: FAK inh, S1P2 agonist, S1P2 blocker)
CCCOc1ccc(C2C(C(=O)OC)=C(C)N=C3SCCC(=O)N32)cc1OCC (stereo not given)	S1P2 agonist 25
CSc1sc2ccccc2[n+]1CCCS(=O)(=O)[O-]	S1P2 agonist 26
COc1cc(-c2cc(-c3ccccc3)nc(SCC(=O)Nc3nccs3)c2C#N)cc(OC)c1OC	S1P2 agonist 31
Cc1cccc(C)c1OCc1nnc(SCC(=O)Nc2nccs2)n1-c1ccccc1	GALR2 agonist 6.5
O=C(c1cc(N2C(=O)C3C4CCC(C4)C3C2=O)ccc1Cl)N1CCN(c2ccccc2F)CC1 (stereo not given)	none (no result: FAK inh, S1P2 agonist, S1P2 blocker)
COc1cc(C2C3=C(Nc4ncnn42)c2ccccc2CC3)cc(OC)c1OC (stereo not given)	GALR2 agonist 5.0, GALR2 blocker 35
COc1ccc(C(=O)C(CN2CCOCC2)c2ccccc2)cc1F (stereo not given)	GALR2 blocker 33
CCCCCC(=O)Nc1nc(C)c(-c2csc(Nc3cc(Cl)ccc3OC)n2)s1	S1P2 agonist 17
COc1ccccc1NC(=O)c1cc2ccc(O)cc2o/c1=N\O	none
CCOC(=O)CN(C(=O)CSc1nnc(COc2ccc(OC)cc2)n1C)c1ccccc1	S1P2 agonist 96
CCn1cc(C(=O)Nc2ccc3c(c2)OCCO3)c2cc(OC)c(OC)cc2c1=O	S1P2 agonist 29
COc1ccc(CNC(=O)CSc2nc(-c3ccccc3)cc(-c3cccs3)c2C#N)cc1	none
COc1ccc(CC2(C)OC(c3ccccc3)=NN2C(C)=O)cc1 (stereo not given)	none (no result: FAK inh, S1P2 agonist, S1P2 blocker)
Nc1ccccc1-c1nnc(-c2ccc(-c3ccccc3)cc2)o1	S1P2 agonist 20
O=C(N/N=C/c1ccc(O)cc1)/C(=C/c1ccccc1)CCO	none (no result: FAK inh, S1P2 agonist, S1P2 blocker)
C=CCOC(=O)C1=C(C)NC(C)=C(C(=O)OCC=C)C1c1cn(-c2ccccc2)nc1-c1ccco1	GALR2 agonist 5.1 (no result: FAK inh, S1P2 agonist, S1P2 blocker)
Nc1ccc2c(c1)sc1ccccc12	none (no result: FAK inh, S1P2 agonist, S1P2 blocker)
O=C(CN1CCN(Cc2ccc(Cl)cc2)CC1)N/N=C/C=C/c1ccccc1[N+](=O)[O-]	none (no result: FAK inh, S1P2 agonist, S1P2 blocker)
